# This is a sample that favours compounds with a hit; in the whole collection about 6.7% have one here.
# MCF10A rereplic: inducers of DNA re-replication in MCF 10A breast cells | MCF 10A DNA re-replication, Hoechst nuclear intensity, 48 h | Potency, µM (highest dose often 46.1 µM), without a hit: at the highest dose activity, positive = re-replication, usual class: activators | 350,000 compounds, 2.9% hits | AID 624296; also: % of control where 0% means no effect; nearly all actives have a fitted effect of over 50% in size
# SW480 rerep: inducers of DNA re-replication in SW480 colon cancer cells. Potency, µM (series often up to 46.1 µM), for the others: at the top dose re-replication activation, usual class: activators. 340,000 compounds, 1.8% hits. SW480 DNA re-replication, Hoechst DNA content imaging, 48 h. AID 624297; also: % of control where 0% means no effect; nearly all actives have a fitted effect of over 55% in size
#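 SW480 cells exposed to compounds for 48 hr at 37 C, 5% CO2, then Hoechst-stained 40 min. Nuclear DNA content imaged by fluorescence scanning (405 nm excitation, 500-530 nm emission); re-replication scored as increased high-intensity nuclei.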
# PINK1 expr mod: modulators of PINK1 expression. PINK1 immunofluorescence, high-content cytometry, 24 h. Potency, µM (highest dose often 76.6 µM), for the others: top-dose activation (PINK1 increase), actives largely listed as activators. 410,000 compounds, 0.2% hits; active = well fitted activation curve with a large enough effect; inconclusive = small, poorly fitted or top-dose-only effect; cell line not stated here; also: % of control where 0% means no effect; nearly all actives have a fitted effect of over 65% in size
#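 Measures PINK1 amount and localization on or inside mitochondria by immunofluorescence. Stable cells get compounds at 5 concentrations for 24 hours before fixation and staining; CCCP controls included.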
# KB-3-1 cytotox: KB-3-1 parental cell cytotoxicity; AID 1347075; KB-3-1 viability, CellTiter-Glo ATP luminescence, 72 h; 400,000 compounds, 1.4% hits; Potency, µM (titrated, usually from 46.1 µM), actives largely listed as cytotoxic; also: % is scaled to controls: 0 for no effect and ±100 for the full control effect; nearly all actives have a fitted effect of over 60% in size
#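 KB-3-1 parental drug-naive adenocarcinoma cells in DMEM/10% FBS, incubated 72 h at 37 C with pin-transferred compounds across a concentration series. Viability by CellTiter-Glo luminescence; concentration-response curves fitted after normalization.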
# KB-V1 MDR tox: kills drug-selected multidrug resistant KB-V1 cells. KB-V1 MDR cells viability, CellTiter-Glo, 72 h. Potency, µM (top dose mostly 46.1 µM), most hits filed as cytotoxic. 400,000 compounds, 3.4% hits; also: % is scaled to controls: 0 for no effect and ±100 for the full control effect; nearly all actives have a fitted effect of over 60% in size
#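 Compound-treated KB-V1 multidrug-resistant cells, 72 h, 37 degrees C; viability by CellTiter-Glo. Fitted qHTS curves give the values.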
# Numbers without * were called inactive; i = inactive; ? = inconclusive; . = no result shown; ! = not active in a repeat; [ ] = dose if it differs, or a comment. Unless noted, calls follow the shape of the dose curve; as a rule, active = well fitted curve in the direction sought with a large enough effect; inconclusive = small, poorly fitted or top-dose-only effect, or another doubt; inactive = no such curve, though single readings can be large; an effect the other way counts as inactive or inconclusive. Potency is read from the fitted curve at half-maximal effect.
SMILES,MCF10A rereplic,SW480 rerep,PINK1 expr mod,KB-3-1 cytotox,KB-V1 MDR tox
O=C1Nc2ccccc2C1Cc1ccccc1 (configuration not stated),-8.7%,0.2%,3.2%,i,i
COc1ccc(CCNC(=O)c2coc(=O)c(Br)c2)cc1,5.8µM*,?,3.3%,?,i
Cc1nnc(SCc2cc(=O)[nH]c(/N=C(\N)Nc3ccccc3Sc3ccccc3)n2)s1,3.6%,-7.3%,1.0%,i,i
CN=C(C)c1c(O)c2ccccc2oc1=O,?,-12.0%,9.1%[38.3 µM],i,i
CCc1ccc(NC(=O)N(CCN2CCOCC2)Cc2ccc3c(c2)CCCN3CC)cc1,17.8%,-0.3%,14.5%[38.3 µM],i,20.6µM*
O=C(Nc1c(C(=O)c2ccccc2)oc2ccccc12)c1ccc(F)cc1,.,.,7.5%,i,i
CCc1ccccc1S(=O)(=O)Cc1ccc(C(=O)NCCc2ccc(Cl)cc2)o1,.,.,-0.8%,i,?
Cc1ccc(C)c(Nc2nc3nonc3nc2Nc2cccc(C)c2C)c1,.,.,?,20.6µM*,?
CCOC(=O)N1CCN(C(=O)C2CCCN(S(=O)(=O)c3ccc(C)cc3)C2)CC1 (configuration not stated),-3.7%,-5.7%,-3.9%[38.3 µM],i,3.66µM*
O=C1CC(c2ccccc2)CC(O)=C1C=NC1CCCCC1 (configuration not stated),-2.2%,8.2%,9.8%[38.3 µM],i,6.51µM*
COCCNC(=O)c1cnn2c(C(F)F)cc(-c3ccccc3)nc12,?,14.6µM*,-1.6%,i,i
COc1ccc(Cn2c(C)nc3c(c2=O)c2nc4ccccc4nc2n3Cc2ccco2)cc1,18.4µM*,20.6µM*,2.7%,?,?
CCN1CCN(c2ccc(NC(=O)COc3ccc(Cl)cc3C)cc2)CC1,?,14.6µM*,2.8%,?,?
CCCCCCCCN1[C@@H](CC(C)=O)c2cc(C(F)(F)F)ccc2S1(=O)=O,9.7%,?,3.0%,?,18.4µM*!
O=C(CN1CCCC1)N1CCCc2c1c(=O)oc1ccc(OCc3ccccc3)cc21,5.2%,?,-18.8%[38.3 µM],i,18.4µM*
Cc1ccc(-c2[nH]ncc2CNC(C)c2ccccc2)cc1 (configuration not stated),.,.,0.3%,i,i
COc1ccc(-c2csc(NC(=O)c3c(C)noc3C)n2)cc1F,16.5%,-10.0%,0.3%,i,i
COc1ccc(C(=O)N2CCNC(=O)C2)cc1S(=O)(=O)Nc1ccc(Br)cc1,4.4%,5.0%,0.3%,.,.
CS(=O)(=O)c1ccc(/C=C2\C=Cc3ccccc32)cc1,.,.,-0.4%,i,i
CCN(CC)C(=O)Cn1c(=O)cc(C)c2c(C)nn(C)c21,.,.,0.3%,i,i
CN(C)c1nc(N)nc(CSc2ncc(Cl)cc2Cl)n1,?,4.3%,5.6%[38.3 µM],i,14.6µM*
CC(C)N1CCN(C(=O)c2cnn(-c3nccc(-c4ccc5c(c4)OCO5)n3)c2-c2ccco2)CC1,.,.,-0.9%,.,.
COc1ccc(CCc2cc(OC)cc(=O)o2)cc1,-0.9%,-5.0%,0.1%,i,i
COc1cccc(-c2nnn(CC(=O)N(C3CCCCC3)C3CCS(=O)(=O)C3)n2)c1 (configuration not stated),.,.,-1.2%,i,i
c1ccc(Cc2nn3c(Cn4nnc5ccccc54)nnc3s2)cc1,0.4%,-4.2%,-10.9%[38.3 µM],i,23.1µM*
SMILES,MCF10A rereplic,SW480 rerep,PINK1 expr mod,KB-3-1 cytotox,KB-V1 MDR tox
O=C(NCCc1ccccc1)c1cc2sccc2n1Cc1ccccc1,-2.6%,2.8%[9.22 µM],-1.8%,i,i
CCCCn1c(N)c(N(Cc2ccccc2OC)C(=O)C(C)Oc2ccc(F)cc2)c(=O)[nH]c1=O (configuration not stated),0.2%,-4.7%,-1.2%,i,i
CCOCCCNC(=O)c1cc2c(=O)[nH]c3ccccc3c2n1C,.,.,-5.4%,i,i
CCOc1ccc(S(=O)(=O)N2CCC(N3CCN(Cc4ccc(F)cc4)C(=O)C3=O)CC2)cc1,.,.,2.7%,i,i
Cc1ccc(OCC(=O)N/N=C/c2ccccc2)c([N+](=O)[O-])c1,?,-5.4%,1.6%,i,i
CCCC(=O)NC(c1ccccc1)c1ccc2cccnc2c1O (configuration not stated),?,?,2.3%,?,?
C=C1C(=O)[C@@]23[C@H](O)C[C@@H]4C(C)(C)CC[C@H](O)[C@@]4(C)[C@@H]2CC[C@@H]1[C@H]3O,0.517µM*,?,-2.2%,i,i
COc1ccc(/C=C2\CCC/C(=C\C=N\N(C)C)C2=O)cc1,8.2µM*,-22.0%,-0.4%,i,?
CCOC(=O)c1sc2nc(C3CC3)cc(-c3ccc(OC)cc3)c2c1N,3.66µM*,6.51µM*,11.0%,i,i
O=c1[nH]nc(SCCS(=O)(=O)c2ccc(F)cc2)n1-c1ccccc1,23.1µM*,16.4%,3.1%,i,i
CCC1=Nc2cc(C(=O)NCc3ccccc3Cl)ccc2Sc2ccc(C)cc21,.,.,7.3%,3.66µM*,?
CC(C)(C)c1ccc(CN(Cc2ccco2)Cc2nnnn2C2CCCC2)cc1,?,13.1%,?,i,16.4µM*
COCC1CCCN(Cc2ccc3c(c2)CN(C(=O)c2cc(-c4ccccc4)n[nH]2)CCO3)C1 (configuration not stated),.,.,5.3%,.,.
Cc1ccc(CN(C)C(=O)c2ccc(S(=O)(=O)N(C)c3ccccc3)cc2)o1,?,8.2µM*,0.5%,i,i
CNc1ccc(-c2cccc(CO)c2)cn1,.,.,2.5%,i,i
COc1ccccc1C(=O)Nc1cccc(C(=O)OCc2cc(=O)n3nc(C)sc3n2)c1,.,.,-0.4%,.,.
CCC1CN(C(=O)Nc2cc(C)ccc2OC)c2cc(Cl)ccc2O1 (configuration not stated),.,.,-0.8%,.,.
CSCCC(NS(=O)(=O)c1cccs1)C(=O)NCc1ccc(C)cc1 (configuration not stated),3.0%,0.164µM*,-0.7%,i,?
C=C(C)C(=O)OCC(O)COc1ccc(C(C)(C)c2ccc(OCC(O)COC(=O)C(=C)C)cc2)cc1 (configuration not stated),-36.5%,18.1%,5.7%,i,?
O=C(Cn1c(=O)n2nc(-c3ccccc3)nc2c2ccccc21)Nc1ccccc1C(F)(F)F,.,.,2.1%,.,.
COc1cccc(C(C(=O)NCc2ccccc2)N2CCN(c3cccc(C)c3C)CC2)c1OC (configuration not stated),.,.,.,?,16.4µM*
Cc1ccc(/C=C2\SC(=S)N(CCCC(=O)Nc3cccnc3)C2=O)cc1,?,?,5.0%,?,23.1µM*

# Bioassay records: PubChem BioAssay, National Center for Advancing Translational Sciences (NCATS)
